Screening data (PubChem BioAssay)
Rows were chosen to be rich in hits. Some 8% of all compounds tested hit in one or more screens of this group.
Lassa entry – inhibitors of Lassa virus binding or entry into cells. Lassa virus pseudotyped entry inhibition, cell-based qHTS. Potency, µM (highest dose often 49.2 µM), inactives show at the top dose activity change, negative = inhibition, hits mostly inhibitors. AID 720533. hit rate 4.1% among 18,000
MARV entry inh – inhibitors of Marburg virus binding or entry into cells. hit rate 6.5% among 18,000. Marburg virus pseudotype entry/binding inhibition, cell-based. Potency, µM (titrated, usually from 49.2 µM), for inactives: top-dose activity change, negative = inhibition, most hits filed as inhibitors. AID 720532
Numbers without * were called inactive; ? = inconclusive; / = no result shown; ! = not confirmed by another sample; [ ] = dose if it differs, or a comment. Calls come from the whole dose curve; tested in HEK293 cells. % is set by controls: 0 for no effect and ±100 for the full control effect; potency is the fitted concentration of half-maximal effect.

SMILES | Lassa entry | MARV entry inh
CC[C@@H](C)[C@@H](CO[C@@H](Cc1ccccc1)C(=O)N[C@@H](CCS(C)(=O)=O)C(=O)OC(C)C)NC[C@@H](N)CS | -19% | 10µM*
CC(=O)Oc1c2c(c(CC=C(C)C)c3c1C(=O)C1=CC4CC5C(C)(C)OC(C/C=C(\C)C(=O)O)(C4=O)[C@]15O3)OC(C)(CCC=C(C)C)C=C2 (some centres not stated) | ? | 2.8µM*
COc1cc2c3cc1Oc1cc(ccc1O)CC1c4c(cc(OC)c(O)c4Oc4ccc(cc4)CC3N(C)CC2)CC[N+]1(C)C (configuration not stated) | 2% | -4%
c1ccc2c(c1)CCCc1cc(NCCN3CCOCC3)nnc1-2 | 24%[17.8 µM] | 5%[17.8 µM]
COC(=O)C1=C(C)N(Cc2ccccc2)C(=NCCc2cccnc2)NC1c1ccc(Br)cc1 (configuration not stated) | -4%[8.59 µM] | 4%[8.59 µM]
CCCCC/C=C/C=C1/C(=O)C=C[C@@H]1C/C=C\CCCC(=O)O | 16µM*! | ?
C=CCOC(=O)C1=C(C)N(CC)C(=O)NC1c1ccccc1 (configuration not stated) | 5%[8.59 µM] | -5%[8.59 µM]
CC(C)NC[C@@H](O)COc1cccc2[nH]ccc12 | 1% | 2%
CCCCCCCCCCCC1=C(O)C(=O)C=C(O)C1=O | 28µM*! | 7%
COc1cc(/C=C/C(=O)N2CCC=CC2=O)cc(OC)c1OC | ? | 10µM*
CCCCCCCCCCCCCCCC(=O)O | 4% | 3%
COc1ccc(C(OCCN2CCC[C@@H](C(=O)O)C2)(c2ccc(OC)cc2)c2ccc(OC)cc2)cc1 | 6.3µM* | -21%
CCOC(=O)C1=CN(CCC=C(C)C)C(=O)N(C(C)=O)C1c1ccccc1 (configuration not stated) | -30%[8.59 µM] | 57%[8.59 µM]
O=C1[C@H]2[C@@H]3[C@@H](O)[C@H](O)CC(=NOCc4ccccc4)[C@@H]3CC[C@H]2C(=O)N1C[C@@H]1CCCO1 | 9%[8.59 µM] | 6%[8.59 µM]
CC[C@H](O)C(C[C@H](C)N(C)C)(c1ccccc1)c1ccccc1 | ? | 18µM*
CCCCCCCCCCCCCCCCOCCOCCOCCOCCOCCOCCOCCOCCOCCOCCOCCOCCOCCOCCOCCOCCOCCOCCOCCOCCO | 16µM* | ?
CCCCCCCCCCCC[N+](C)(C)Cc1ccccc1 | 14µM* | 20µM*
CCOC(=O)OC[C@H]1O[C@H](C#Cc2ccccc2)C=C[C@H]1OC(=O)OCC | -10%[8.59 µM] | -16%[8.59 µM]
COC(=O)Nc1nc2ccc(Oc3cccc(NC(=O)Nc4cc(C(F)(F)F)ccc4F)c3)cc2[nH]1 | -50% | ?
CCCCCCN1C[C@@H](n2cc(C3CC3)nn2)[C@H](O)C[C@H]1c1ccc(C)cc1 | / | -33%
COC(=O)N[C@@H](c1ccco1)[C@]1(C(C)=O)CCCC1=O | 5%[8.59 µM] | ?
COc1cccc(-n2ncc3c(NN=Cc4cccc(F)c4)ncnc32)c1 | / | -11%
C=CC[C@@H]1C=C[C@@H](OC(=O)OCC)[C@@H](COC(=O)OCC)O1 | -9%[8.59 µM] | 17%[8.59 µM]
COc1ccc(-c2ccc3c(NC(=O)C4CC4)n[nH]c3n2)cc1 | 4% | 49%
O=C(Nc1ccc(Cl)cc1)Nc1ccc(Cl)c(C(F)(F)F)c1 | 14µM* | 11µM*
SMILES | Lassa entry | MARV entry inh
Cc1ccc(/C=C2/CNC/C(=C\c3ccc(C)cc3)C2=O)cc1 | 11µM* | 3.5µM*
CCCCCC(=O)N1C[C@H](O)[C@@H](n2cc(C3CC3)nn2)C[C@H]1c1ccc(OC)cc1 | 8% | 13%
COc1ccc(C=C2c3ccccc3C(=O)c3ccccc32)cc1O | ? | 1µM*
C[C@@H](C1[C@@H](O)CC2C3C=CC4C[C@@H](O)CC[C@]4(C)[C@H]3CC[C@@]21C)[C@@H]1CCCCN1 (some centres not stated) | 6% | 11µM*
C#CCN1C(=O)CC[C@@]23C1=NC(C(=O)OC)=C(C(=O)OC)[C@@H]2N(CC=C(C)C)c1ccccc13 | / | 15%[8.59 µM]
COc1ccc(C[C@@H]2NC[C@H](O)[C@@H]2OC(C)=O)cc1 | 0.011µM* | ?
CC(=O)OC[C@H]1O[C@H](CC=NO[C@H](C)CN2CCCCc3nc(C)c(C)cc32)C=C[C@@H]1OC(C)=O | -17%[8.59 µM] | -21%[8.59 µM]
Cc1cc(C)c(-c2cc([C@H](C)ON=C[C@@H](C)[C@H](OCc3ccccc3)C(C)C)on2)c(C)c1 | -2%[8.59 µM] | 6%[8.59 µM]
CCCCCCCCCCCCCC[n+]1ccc(C)cc1 | 22µM* | ?
COC(=O)c1ccc(CN2C(=O)C3(CC(C)=C[C@@H](C)O3)c3c(Br)cccc32)cc1 (some centres not stated) | -7%[8.59 µM] | 26%[8.59 µM]
FC(F)(F)c1cccc(N2CCNCC2)c1 | 28µM* | 28µM*
Nc1nc(-c2cccc(Cl)c2)c(-c2ccc3ncccc3n2)s1 | 18% | 5%
COc1ccccc1C(=O)Nc1cccc(N2CCC(NCc3cnn(-c4ccccc4)n3)CC2)c1 | ? | 11µM*
CCCCCCN1C[C@H](O)[C@@H](n2cc(COC(=O)c3ccccc3)nn2)C[C@H]1c1ccccc1 | 8% | ?
CCOc1ccc(C=C2SC(=O)N(CCN)C2=O)cc1 | 13µM* | 11µM*
CC(=O)OC1CC2C(C)(C)C(O)CC[C@@]2(C)C2CC[C@@]3(C)C(c4ccoc4)OC(=O)C4OC43[C@]12C (some centres not stated) | -8% | ?
C[C@H]1[C@@H](C(=O)N2CCCC2)CC(=O)C(=NOCc2ccccc2)C[C@H]1c1ccccc1 | / | 0%[8.59 µM]
CC(C)CCON=O | -6% | -23%
COc1ccc2c(c1)O[C@H](c1ccc3c(c1)OCO3)[C@@H](OC(=O)NS(=O)(=O)c1ccc(F)cc1)C2=O | 3% | 8%
CCn1c(-c2nonc2N)nc2c(C#CC(C)(C)O)nc(OCC(N)c3ccccc3)cc21 (configuration not stated) | / | 3.1µM*
Nc1ccc(O)c(C(=O)O)c1 | -7% | ?
C=CC(C)(C)c1[nH]c2ccccc2c1C1=C(O)C(=O)C(c2c[nH]c3c(CC=C(C)C)cccc23)=C(O)C1=O | 14µM* | -7%
O[C@@H](CNC[C@H](O)[C@H]1CCc2cc(F)ccc2O1)[C@@H]1CCc2cc(F)ccc2O1 | ? | 10µM*
O[C@H]1CN(CC2CCCCC2)[C@@H](c2ccccc2)C[C@H]1n1cc(C2CC2)nn1 | -7% | ?
NS(=O)(=O)c1ccc(Nc2cc(-c3cccc(O)c3)[nH]n2)cc1 | 43% | 79%
CSC[C@H]1CN(Cc2ccccc2)C(=O)[C@H]1CC(=O)Nc1ccc(Br)cc1 | -27% | -22%
C=CC[C@@H]1C=C(C(=O)OC)N(C(=O)C(F)(F)F)[C@@H](c2ccccc2Br)[C@@H]1C | 3%[8.59 µM] | 9%[8.59 µM]
COc1ccc(CCN(C)Cc2cc(-c3cncnc3)ccc2O)cc1OC | -10% | -13%
CCc1cc(OC)c(C[C@H](C)N)cc1OC | -13%[107 µM] | ?
